Measurements as given in PubChem BioAssay (NCATS).
Results filed as inconclusive are left out. Where a call stands in place of a potency, no number is given. Activity calls are given as the source filed them. The call rests on the fitted dose curve; in most records, active means well fitted cell-killing curve with a large enough effect; inconclusive means small, poorly fitted or top-dose-only effect, or effect the other way; inactive means flat fitted curve, though single readings scatter.

Assay: S16 Schwann cell viability assay (CellTiter-Glo assay) (AID 624031); further: nearly all actives have a fitted effect of over 70% in size
Conditions: S16 rat Schwann cells viability, 24 h; series mostly up to 57.5 µM
Method in brief: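 Untransfected S16 rat Schwann cells; compound 24 h, 37 °C/5% CO2; CellTiter-Glo ATP luminescence. % activity vs no-cell wells and DMSO controls (0%); concentration-effect curves classed by r2, response magnitude, activity.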
Potency means the concentration at half of the fitted maximal effect.

Row | SMILES | Potency
1 | C1CCC(C(CC2CCCCN2)C2CCCCC2)CC1 (stereo not given) | 18.1 µM (active)
2 | NCCCC(O)(P(=O)(O)O)P(=O)(O)O | inactive
3 | CNC1CCCN(c2c(F)cc3c(=O)c(C(=O)O)cn(C4CC4)c3c2OC)C1 (stereo not given) | inactive
4 | CNCC[C@H](Oc1cccc2ccccc12)c1cccs1 | 16.1 µM (active)
5 | COc1ccc(C(=O)CC(=O)c2ccc(C(C)(C)C)cc2)cc1 | inactive
6 | Cc1cccc(N(C)C(=S)Oc2ccc3ccccc3c2)c1 | inactive
7 | COc1cc([C@@H]2c3cc4c(cc3[C@H](O)[C@H]3COC(=O)[C@H]23)OCO4)cc(OC)c1OC | inactive
8 | CC(C)(C)C(=O)OCOP(=O)(COCCn1cnc2c(N)ncnc21)OCOC(=O)C(C)(C)C | inactive
9 | CCCCCCNC(=O)n1cc(F)c(=O)[nH]c1=O | inactive
10 | O=C(O)c1cn(C2CC2)c2cc(N3CCNCC3)c(F)cc2c1=O | inactive
11 | CN(C)CCc1c[nH]c2ccc(CS(=O)(=O)N3CCCC3)cc12 | inactive
12 | COc1cc(NCc2ccc3nc(N)nc(N)c3c2C)cc(OC)c1OC | 28.7 µM (active)
13 | CN(CCOc1ccc(CC2SC(=O)NC2=O)cc1)c1ccccn1 (stereo not given) | inactive
14 | CCOc1cc(N)c(Cl)cc1C(=O)NCC1CN(Cc2ccc(F)cc2)CCO1 (stereo not given) | inactive
15 | CCc1c2c(nc3ccc(OC(=O)N4CCC(N5CCCCC5)CC4)cc13)-c1cc3c(c(=O)n1C2)COC(=O)[C@]3(O)CC | inactive
16 | CC1=CC(=O)c2ccccc2C1=O | 14.4 µM (active)
17 | CCCc1cc(C(N)=S)ccn1 | inactive
18 | Cc1cccc(Nc2ccncc2S(=O)(=O)NC(=O)NC(C)C)c1 | inactive
19 | CCn1cc(C(=O)O)c(=O)c2cc(F)c(N3CCN(C)CC3)cc21 | inactive
20 | COc1cc2c(Nc3ccc(Br)cc3F)ncnc2cc1OCC1CCN(C)CC1 | 20.3 µM (active)
